The text below walks through data of PubChem BioAssay (NCI).

Compounds without any hit were thinned out: in the full panel of roughly 79,000, 15% have a hit. Activity calls are given as the source filed them. Cut-off read from the data, not from the text of the source: active = growth inhibition above about 70%; inactive = the rest.

The first test in a line: NCI Yeast Anticancer Drug Screen. Data for the bub3 strain (AID 167). The following applies: S. cerevisiae bub3 mutant strain, at 50.0 µM, active compounds read high. The essentials: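 Readout: yeast growth inhibition, expressed relative to vehicle-only wells. The test organism is a mutant strain from a panel with lesions in DNA repair or checkpoint genes.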
On to `CCCCCCCCCC1(C(=O)OCC)OC1(C)C` (stereo not drawn), for which the growth inhibition is 15.2% (inactive). The same measure, in the same setting: then `CCOC(=O)NC1C2CC3C(C2)C31` (stereo not drawn), with -52.4% (inactive); and `CC1=NNC(=O)CC1C(O)c1ccccc1` (stereo not drawn), with -8.45% (inactive).

The nature of the next test: NCI Yeast Anticancer Drug Screen. Data for the mlh1 rad18 strain (AID 175). Particulars: S. cerevisiae mlh1 rad18 strain growth inhibition; at 50.0 µM; active compounds read high. The essentials: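 A repair-deficient yeast strain is exposed to test compound, and growth is scored relative to vehicle-treated controls.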
Turning to `COc1ccc2cc1Oc1ccc(cc1)CC1=NCCc3cc(OC)c(OC)c(c31)Oc1cc3c(cc1OC)CCN(C)C3C2` (stereo not drawn), the growth inhibition was 9.4% (inactive).

In the case of `C=C(Br)CNC(=O)Nc1ccccn1`, the growth inhibition was -8.75% (inactive).

`c1csc(-c2cc(-c3cccs3)c(-c3ccsc3)s2)c1`: the growth inhibition was -46% (inactive).

Take `O=C1NC(N(Cc2ccccc2)Cc2ccccc2)=NC1(c1ccccc1)c1ccccc1`: the growth inhibition was 20.6% (inactive). The same measure, in the same setting: with `CCNC(=O)Oc1cccc(NC(=O)CC)c1` the figure was 3.7% (inactive).

Turning to `N#Cc1nc(CC(=O)c2ccccc2Cl)c(CC(=O)c2ccccc2Cl)nc1C#N`, the growth inhibition was 19.4% (inactive). On the same count and under the same terms, then `N#C[C@H](c1nc2ccccc2[nH]1)c1nc2ccccc2nc1Cl`, with 12.7% (inactive); and `CC(=O)NOCC1NC(=O)C(CONC(C)=O)NC1=O` (stereo not drawn), with -54.6% (inactive).

Turning to `CCOC(=O)C(O)C(O)C(O)C(O)C(=O)OCC` (stereo not drawn), the growth inhibition was -8.75% (inactive). As for `CC(C)OC(=S)Nc1ccc(Cl)c(COC(C)(C)C)c1`, the growth inhibition was -7.4% (inactive).

On to `CC1(C)CSC(C)(C)C(=O)N1`, for which the growth inhibition is -1.1% (inactive). As for `O=C(O)c1[nH]c(=O)[nH]c(=O)c1C(=O)O`, the growth inhibition was -15% (inactive).

Consider `NC(=S)N/N=C1/CC(=O)N(c2ccccc2)C1c1ccccc1` (stereo not drawn), for which the growth inhibition is 38.9% (inactive). On the same count and under the same terms, then `CCN1c2ccccc2CC(C#N)(CCN(C)C)c2ccccc21` (stereo not drawn), with -0.35% (inactive); and `Cc1cnc2c(N)nc(-c3ccccc3)nc2n1`, with -0.45% (inactive); and `C=COC(=O)N1CCCCC1`, with 27.4% (inactive). On to `O=C1CN(c2ccccc2)C(=O)CN1/N=C/c1ccc(O)c(O)c1`, for which the growth inhibition is -11.2% (inactive). As to `CC1CC2C3(C1)CC(C(=O)OC3=O)C2(C)C` (stereo not drawn), the growth inhibition was 23.4% (inactive).

With `COc1ccc(C(CC(=O)O)CC(=O)O)cc1[N+](=O)[O-]`, the growth inhibition is 10.8% (inactive). With `COC(=O)c1cc(C(=O)c2ccccc2)cc2c1c(=O)[nH]c1ccccc12`, the growth inhibition was 6.75% (inactive). Still for that read-out and setting: then `Nc1ccc(C(=O)NN2C(=O)C(Cl)C2c2ccccc2Cl)cc1` (stereo not drawn), with 31.5% (inactive). On to `S=c1nc[nH]c2c1ncn2C1CCCC1`, for which the growth inhibition was -3.1% (inactive). Same read-out and setting: with `Cc1cc(C)c(NC(=O)Nc2cccc(Cl)c2)c(C)c1` the figure was -17.1% (inactive); with `O=C(OCC1OC(OC(=O)c2ccccc2)C(O)C1OC(=O)c1ccccc1)c1ccccc1` (stereo not drawn), 49.5% (inactive). The same measure, in the same setting: with `[O-]c1csc2n(-c3ccccc3)c3ccccc3[n+]12` the figure was 6.65% (inactive); with `COc1nc(SC)nc2[nH]ccc12`, -9.1% (inactive).

In the case of `O=S(=O)(O)c1cc(N=Nc2cc(S(=O)(=O)O)c3cccnc3c2O)ccc1/C=C/c1ccc(N=Nc2cc(S(=O)(=O)O)c3cccnc3c2O)cc1S(=O)(=O)O.[Cu+2].[Na+]`, the growth inhibition is 9.25% (inactive). The same measure, in the same setting: with `O=C1CN(Cc2ccccc2)CCO1` the figure was 1.4% (inactive); with `CC(C)/C(Cl)=N\OC(NC(=O)P(=O)(c1ccccc1)c1ccccc1)(C(F)(F)F)C(F)(F)F`, 60.9% (inactive). Take `O=c1[nH][nH]c(=O)c2[nH]cnc12`: the growth inhibition is -10% (inactive).

In the case of `CN1CCCc2cccc(NC(=O)C3CCCNC3=O)c21` (stereo not drawn), the growth inhibition was 9.75% (inactive). Still for that read-out and setting: then `CC(=O)Nc1c([N+](=O)[O-])cc(C2CCCCC2)cc1[N+](=O)[O-]`, with -9.85% (inactive); and `COC1(c2ccccc2)OC(=O)C(C)(C)c2ccccc21` (stereo not drawn), with 3.55% (inactive); and `COC(=O)C1C2CC3C(OC(=O)C31)C2OC(=O)[C@](OC)(c1ccccc1)C(F)(F)F` (stereo partly drawn), with 28.6% (inactive). Take `O=C(O)CCSc1ccccc1`: the growth inhibition is 20.1% (inactive). On to `CCN(CC)CCOC(NC(C)=O)(c1ccccc1)c1ccccc1`, for which the growth inhibition was 20% (inactive).

With `CCCCCCCCCCCCCC(=O)Cl`, the growth inhibition is -104% (inactive).

For the compound `CCCCCCCCCC1(C(=O)OCC)OC1(C)C` (stereo not drawn), the growth inhibition is -11.8% (inactive).

As to `CCOC(=O)NC1C2CC3C(C2)C31` (stereo not drawn), the growth inhibition was -32.5% (inactive). Regarding `CC1=NNC(=O)CC1C(O)c1ccccc1` (stereo not drawn), the growth inhibition was -11.4% (inactive).
